In PubChem BioAssay AID1423 (NMMLSC, 2008):
Screen size: about 220,000 compounds; about 750 (0.34%) were called active. The entries come from a sample that favours actives as a whole. Unmarked numbers belong to inactive results. No stated cut-off is given here; in the data, active means response below about 60% or above about 140%; inactive means in between.

target: Guanine nucleotide-binding protein G(o) subunit alpha (Homo sapiens) (UniProt P09471); test: RGS8-Galphao binding modulators, primary screen, biochemical, multiplexed bead flow cytometry (AID 1423); conditions: at 10 µM, actives lie on both sides;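 further: Galphao activated as the GDP aluminium fluoride complex binding bead-coupled RGS8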
Sequence (P09471 whole entry, looked up): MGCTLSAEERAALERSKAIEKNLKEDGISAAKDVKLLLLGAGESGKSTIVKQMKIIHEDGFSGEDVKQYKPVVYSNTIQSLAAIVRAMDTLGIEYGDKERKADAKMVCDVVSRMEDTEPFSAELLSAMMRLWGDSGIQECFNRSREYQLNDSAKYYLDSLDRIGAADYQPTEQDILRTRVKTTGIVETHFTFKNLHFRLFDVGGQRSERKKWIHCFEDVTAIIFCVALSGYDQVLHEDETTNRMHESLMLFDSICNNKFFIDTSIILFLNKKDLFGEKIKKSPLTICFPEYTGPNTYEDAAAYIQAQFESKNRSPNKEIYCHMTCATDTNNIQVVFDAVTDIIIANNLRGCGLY

Structure (SMILES) | response (percent of control binding)
Cc1cccc(C)c1NC(=O)Nc1ccccc1-n1ccnc1 | 101%
O=S(=O)(c1ccccc1)N(CC(O)CN1CCCCC1)c1ccccc1 (stereo unspecified) | 101%
Cc1cc(=O)oc2cc(OCCC[n+]3ccccc3)ccc12 | 101%
C=CCn1c(Cn2nnc3ccccc32)nnc1SCC(=O)N/N=C/c1cc(Br)cc(OC)c1O | 5.17% (active)
O=C(Cc1ccccc1)NCC1OCCc2ccccc21 (stereo unspecified) | 100%
CCc1nn(-c2cc(Oc3cccc4ccccc34)nc(-c3ccccc3)n2)c(N)c1C#N | 105%
C=C(C)CNC(=S)/N=c1\scc(C)n1CC | 98.7%
CN1CCN(C(CNS(=O)(=O)c2cccs2)c2cccnc2)CC1 (stereo unspecified) | 10.6% (active)
CCOC(=O)CNc1nc2ccccc2n2c(C)nnc12 | 99.9%
COc1ccc(N2C(=O)CNC2=S)cc1 | 102%
O=C(COc1ccccc1)N1CCc2ccccc2C1 | 101%
CN1CCN(S(=O)(=O)c2ccc(N3CCN(S(=O)(=O)c4cccs4)CC3)nc2)CC1 | 100%
Cc1ccc(C(=O)NCC(=O)O)s1 | 102%
CCCCC(CC(C)O)c1n[nH]c(=S)n1-c1ccccc1 (stereo unspecified) | 108%
COc1ccc(/C(O)=C2\C(=O)C(=O)N(Cc3ccco3)C2c2ccc(OC)cc2OC)cc1 (stereo unspecified) | 98.3%
CCOC(=O)C1C(c2ccc(Cl)cc2)NC(=S)NC1(O)C(F)(F)F (stereo unspecified) | 102%
CCOC(=O)C1Sc2[nH]c(=O)sc2C(c2ccc(Cl)cc2)C1C(=O)OCC (stereo unspecified) | 7.38% (active)
O=C(Cc1c[nH]c2ccccc12)OCCOC(=O)Cc1c[nH]c2ccccc12 | 101%
Cc1ccccc1/[N+]([O-])=C/c1ccncc1 | 100%
O=C(NCCCN1CCOCC1)c1ccccc1NS(=O)(=O)c1ccc(Br)cc1 | 99.3%
Cc1ccc(S(=O)(=O)N2CCN(C(=O)COC(=O)c3c(C)noc3C)CC2)c(C)c1 | 103%
Cc1cc(C)n(CC(O)CN(c2ccccc2)S(=O)(=O)c2ccc3ccccc3c2)n1 (stereo unspecified) | 15% (active)
O=C(Nc1ccn(Cc2ccccc2)n1)c1cccc(F)c1 | 103%
O=C(OCC1O[C@@H](OC(=O)c2cc(O)c(O)c(O)c2)[C@@H](OC(=O)c2cc(O)c(O)c(O)c2)[C@@H](OC(=O)c2cc(O)c(O)c(O)c2)[C@@H]1OC(=O)c1cc(O)c(O)c(O)c1)c1cc(O)c(O)c(O)c1 (stereo partly specified) | 46.9% (active)

Structure (SMILES) | response (percent of control binding)
C=CCOC(=O)C1=C(C)N=C2SCCC(=O)N2C1/C=C/c1ccccc1OC (stereo unspecified) | 92.4%
CCN(CC(=O)NCc1cccs1)C(=O)c1ccccc1F | 99.2%
CC(=O)c1c(C)[nH]c(C(=O)OCC(=O)Nc2sc3c(c2C#N)CCCC3)c1C | 101%
Cc1cccc(C)c1OCC(O)CN1CCCCC1 (stereo unspecified) | 99.3%
COC(=O)C1=C(C)NC(=O)/C1=C/c1ccc(CNS(=O)(=O)c2ccc(C)cc2)o1 | 91%
CN1CCN(C2=NCCO2)CC1 | 100%
COc1ccc(-c2nc3cnccn3c2NC(C)(C)CC(C)(C)C)cc1O | 98.8%
COc1ccc(C(=O)COC(=O)COc2ccc(C)c(C)c2)cc1 | 102%
Cc1ccc(C(=O)C(=S)N2CCOCC2)cc1 | 110%
COc1ccccc1C(=O)n1nc(-c2ccccc2)nc1N | 101%
O=S(=O)(c1ccc(Br)cc1)c1nc(-c2ccccc2)oc1NCc1cccnc1 | 103%
CC(C)(O)C#Cc1ccc(C(=O)N2CCC(C(N)=O)(N3CCCCC3)CC2)cc1 | 100%
COc1cccc(C(=O)NCCSc2ccc(Br)cc2)c1 | 20.7% (active)
COc1ccc(N=C(C)c2sc3ccccc3c2O)cc1 | 97.2%
CCN(CC)CCOc1ccc2c(c1)C(=NNC(=O)c1ccccn1)c1cc(OCCN(CC)CC)ccc1-2 | 154% [activator] (active)
COc1cccc(C(=O)NNC(=O)c2ccccc2Br)c1 | 107%
O=Cc1ccc(OCc2cn3ccccc3n2)cc1 | 101%
Cn1c(=O)c2c(n(Cc3ccccc3)c1=O)NC(=O)C2CC(=O)N1CCc2ccccc2C1 (stereo unspecified) | 12.1% (active)
O=C(c1ccccc1)C(Cn1cncn1)C(Sc1ccccc1)c1ccccc1 (stereo unspecified) | 92.9%
CC(NC(=O)COC(=O)C1CCN(S(=O)(=O)c2ccccc2C(F)(F)F)CC1)c1ccccc1 (stereo unspecified) | 148% [activator] (active)
CC(C)(C)CN1C(=O)C(=O)NC[C@H]1Cc1cccc2ccccc12 | 96.5%
Cc1nc2cc(NC(=O)NC3CC3)ccc2n1C | 103%
Cc1ccc(Cn2ccc(NC(=O)c3cc(C(C)C)on3)n2)cc1 | 55.8% (active)
COc1ccc(C2C(C#N)=C(N)N(c3ncn[nH]3)C3=C2C(=O)CCC3)cc1 (stereo unspecified) | 100%

Structure (SMILES) | response (percent of control binding)
COC(=O)Nc1ncc(CN2CCCCC2)s1 | 111%
O=C(CN1CCCCCC1)N1c2ccccc2Sc2ccc(C(F)(F)F)cc21 | 107%
NS(=O)(=O)c1ccc(CCNC(=O)CCCn2c(SCC(=O)N3CCCC3)nc3ccsc3c2=O)cc1 | 103%
COc1ccc(C(=O)NNc2cc(C)nc(NNC(=O)c3ccc(OC)cc3)n2)cc1 | 54% (active)
O=C(CCc1ccccc1)Nc1ccc(NC(=O)C2CCCCC2)nc1 | 105%
O=C(NCc1ccc(F)cc1)C1CCC(CNc2c(N3CCOCC3)c(=O)c2=O)CC1 (stereo unspecified) | 8.33% (active)
CCCC(=O)n1nc(-c2ccccc2)nc1N | 20.9% (active)
COc1ccc(COCC(O)CN2CCC(C(N)=O)CC2)cc1 (stereo unspecified) | 104%
Cc1ccc(S(=O)(=O)N2CCOCC2)cc1C(=O)NC(=S)N(Cc1ccccc1)C(C)C | 96.3%
COc1ccc(CCC(=O)OCC(=O)Nc2ccc(C)c(S(=O)(=O)N(C)C)c2)cc1 | 57.7% (active)
COc1ccc(C(=O)NNC(=O)c2cc(C)[nH]n2)cc1 | 121%
CCCCN1CCNC1=S | 99.3%
CC(=O)c1cc2c(cc1NC(=O)CN1CCCCCC1)OCO2 | 111%
Cc1ccc(Cn2c(SCC(=O)N/N=C/c3ccccc3OCC(=O)O)nc3ccccc32)cc1 | 104%
Cc1cc(C)cc(N(C(C)C(=O)Nc2c(C)n(C)n(-c3ccccc3)c2=O)S(C)(=O)=O)c1 (stereo unspecified) | 104%
CC1CC(C)(C)n2c(O)c(N=NC(N)=S)c3cccc1c32 (stereo unspecified) | 100%
Cc1ccccc1Cn1nc(C)c(NC(=O)C(F)(F)F)c1C | 106%
COc1cc(/C=C/C(=O)N2c3ccccc3Sc3ccc(C(F)(F)F)cc32)cc(OC)c1OC | 101%
Cc1ccc(NC(=O)/C(=C/c2ccc([N+](=O)[O-])cc2)NC(=O)c2ccccc2)cc1 | 106%
CC1(C)C2CC=C(/C=N/NC(=O)c3ccc(Cl)cc3)C1C2 (stereo unspecified) | 105%
Cn1c(=NC(=O)c2ccco2)sc2cccc(F)c21 | 103%
CCOC(=O)C1=C(c2ccccc2)N=C2SCC(=O)N2C1c1ccc(O)c(OC)c1 (stereo unspecified) | 144% [activator] (active)
CCOC(=O)c1c(/N=C/C2C(=O)CC(C)(C)CC2=O)sc(C)c1C | 113%
CC(NC(=O)CCC(=O)N1CCN(S(=O)(=O)c2ccc(Cl)cc2)CC1)c1ccccc1 (stereo unspecified) | 101%

Structure (SMILES) | response (percent of control binding)
O=C1CCC/C(=N\NC(=O)NC2CCCCC2)C1 | 100%
Oc1ccc(N=Nc2nccs2)c(O)c1 | 6.26% (active)
CCOC(=O)C1CCCN(C(=O)/C=C/c2ccc(OC)cc2)C1 (stereo unspecified) | 100%
OC(c1ccccc1)c1nccn1Cc1ccccc1 (stereo unspecified) | 97.5%
CCNC(=O)NC(=O)C(C)OC(=O)C1CCN(S(=O)(=O)c2ccccc2F)CC1 (stereo unspecified) | 106%
Cc1cc(=O)[nH]c(SCC(=O)Nc2ccc(Br)cc2)n1 | 93.2%
CCCCCN(C(=O)NC(=O)Nc1cccc(C)c1C)S(C)(=O)=O | 102%
Nc1ccc(C(=O)OCC(=O)NC2CCCc3ccccc32)cc1[N+](=O)[O-] (stereo unspecified) | 101%
O=C(CSc1nnc2n1CCCN2)c1ccccc1 | 104%
CCc1nnc(NC(=O)CCCSc2nc3ccccc3[nH]2)s1 | 101%
COc1ccc(C2=NOC(COC(=O)c3ccc4ccccc4n3)C2)cc1 (stereo unspecified) | 101%
O=C(Nc1nnc(Cc2ccc(Cl)cc2)s1)c1ccncc1 | 101%
O=[N+]([O-])c1ccccc1Nc1ccc(O)cc1 | 102%
CCOC(=O)CCNC(=O)N1CCCC(C(=O)c2ccccc2SC)C1 (stereo unspecified) | 90.6%
COCCCN1C(=O)C(=O)/C(=C(/O)c2ccc3c(c2)CC(C)O3)C1c1cccnc1 (stereo unspecified) | 89.7%
CC1=CC2=NC(=O)/C(=C/c3coc4ccccc4c3=O)C(=N)N2O1 | 108%
Nc1nnn(CC(=O)N/N=C/c2ccccc2)n1 | 99.3%
Cc1ccc(C)c(NC(=O)c2ccc(OC(=O)c3ccco3)cc2)c1 | 102%
CCCn1cc(SCC(N)=O)c2ccccc21 | 90.4%
Cc1cc(NC(=O)COc2ccc(Cl)cc2Cl)n(CCC#N)n1 | 99.5%
CCCc1ccc(C(=O)[C@@H]2[C@@H](C(C)=O)N3c4ccc(F)cc4C=C[C@@H]3[C@@]23C(=O)Nc2ccccc23)cc1 | 94.4%
Cc1ccc(N2C(=O)C3CC3C2=O)cc1 (stereo unspecified) | 101%
COc1ccc(CC(=O)N/N=C(\C)c2ccccn2)cc1 | 72.6%
N/C(=N\S(=O)(=O)c1ccc(Cl)cc1)N1CCOCC1 | 98.4%
